40 compounds from PubChem BioAssay (NCI) can be followed below.

The panel holds about 83,000 compounds, 20% with a hit somewhere; the sample as a whole holds those more often.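 Activity criterion: percent growth below 10, measured after cells in 96-well plates were exposed to a single compound concentration for 48 hours.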 Values without a mark were called inactive. The source made the active and inactive calls.

In the test the test system is OVCAR-5 ovarian. In words: NCI-60 one-dose screen, 48 h (100 = growth as untreated, 0 = no growth, -100 = all killed). As to conditions: 10 µM. The protocol: Growth inhibition of the OVCAR-5 human tumor cell line is measured as a screen for anti-cancer activity. Cells are grown in 96 well plates and exposed to the test compound for 48 hours. Compounds are tested at a single concentration, which is 10^-5 M for most compounds. The reported endpoint is percent growth (GI% or GIPRCNT), where numbers from 0 - 100% represent growth inhibition, and numbers from -100% - 0 represent cell death. For example, a value of 40 represents 60% growth inhibition. A value of 0 means no net growth occurred over the course of the experiment. A value of -40 indicates 40% of cells at the beginning of the experiment died by the end of the experiment. A value of -100 means all cells are dead at the end of the experiment.
NCI-60 Human Tumor Cell Lines Screen was performed using the standard one-dose NCI protocol, which is described in more detail at https://dtp.cancer.gov/discovery_development/nci-60/default.htm.
Compounds with GIPRCNT values below 10 were considered active. Activity score was based on GIPRCNT using the following formula: […]
Score is 0 for GIPRCNT values of 100 or above, 50 for GIPRCNT values of 0, and 100 for GIPRCNT values of -100.
With `COc1ccc(C(=O)/C=C/c2cc(-c3ccc(OC)c(OC)c3)n[nH]2)cc1OC`, the growth is -8.32% (active).

Consider `CCOC(=S)Sc1ccc([N+](=O)[O-])cc1[N+](=O)[O-]`, for which the growth was 99.2%. For `NC1CCC(Nc2nc(NCc3ccc(-c4cccs4)nc3)c3ncn(C4CCCC4)c3n2)CC1` (stereo not given) the value was 22.6%; for `CC(=O)c1c(O)cc2c3c1OC(C)(C)C1CCC(C)(CC31)O2` (stereo not given), 97.7%.

Take `COC(=O)[C@]12CC[C@@H](C)[C@H](C)[C@@H]1C1=CC[C@@H]3[C@@]4(C)CC(=O)[C@H](O)[C@@](C)(CO)[C@@H]4C(=O)C[C@@]3(C)[C@]1(C)CC2`: the growth was 50.7%. For `CCOC(=O)c1c(C)n(-c2ccc(Cl)cc2)c2ccc(OC(=O)/C=C/c3ccccc3)cc12` the value was 108%. Take `O=C(/C=C/c1nnc2n(Cc3ccccc3)c(=O)c3c4c(sc3n12)CCCC4)c1ccccc1`: the growth was 115%. For the compound `COc1ccc2oc(=O)cc(C3c4ccc([nH]4)C(c4cc(=O)oc5ccc(OC)cc45)c4ccc([nH]4)C(c4cc(=O)oc5ccc(OC)cc45)c4ccc([nH]4)C(c4cc(=O)oc5ccc(OC)cc45)c4ccc3[nH]4)c2c1` (stereo not given), the growth was 3.08% (active). The result for `O/N=C1\CCC2CCCCC2C1` (stereo not given) reads 104%; that for `CCCOCC(O)CNCCN` (stereo not given), 100%. In the case of `Cn1c(N)c(N=Cc2ccccc2)c(=O)n(C)c1=O`, the growth is 133%. For `N#Cc1cnc2ccc(NCc3cnc[nH]3)cc2c1Nc1ccc(F)c(Cl)c1` the value was 82.7%; for `Cn1c([N+](=O)[O-])cnc1/C=C1\Oc2ccc(Br)cc2C1=O`, -19.1% (active).

As to `NS(=O)(=O)c1ccc(N2N=C(c3ccc(-c4ccccc4)cc3)CC2c2ccc(Cl)cc2)cc1` (stereo not given), the growth is 95%. The result for `COc1ccc2nc(/C=C/c3ccc(N(C)C)cc3)sc2c1` reads 97.4%; that for `COc1cc(C2c3cc4c(cc3C(O)C(CO)C2CO)OCO4)cc(OC)c1OC` (stereo not given), 50.9%. For `N#CC1C=Cc2c(ccc3ccccc23)N1C(=O)c1ccccc1` (stereo not given) the value was 45.4%; for `Fc1cc(-c2ncc(-c3cc(F)c(F)c(F)c3)c(NC3CCCCCC3)n2)cc(F)c1F`, 110%. For `Cc1cnc(C=O)c2cccc([N+](=O)[O-])c12` the value was 95%. As to `Cc1ncc([N+](=O)[O-])n1CCOc1ccc(C(=O)/C=C/c2ccc(C(F)(F)F)cc2)cc1`, the growth was 90%. For `COc1ccc(-c2nsc3c2NC(=O)CC3c2ccc(Cl)cc2)cc1` (stereo not given) the value was 100%; for `COc1cccc2c1C(=O)c1c(O)c3c(c(O)c1C2=O)C[C@@](O)(C(=O)COC(=O)c1cccnc1)C[C@@H]3OC1CC(N)C(O)C(C)O1` (stereo not given in full), 6.95% (active); for `CCCCn1c(=O)[nH]c2c(c1=O)C(c1ccc(Cl)cc1)c1c([nH]c(=O)n(CCCC)c1=O)N2`, 99.5%. The result for `CC(=O)n1nc(C(=O)OC(C)(C)C)c2cc(F)c(F)cc21` reads 104%; that for `O=C(NNC(=O)c1ccncc1)Nc1ccc([N+](=O)[O-])cc1`, 108%. `CCOC(=O)c1ccc(N(C=O)CCC(=O)CCl)cc1`: the growth is 4.98% (active). Regarding `CC1=CSC2=NC(c3ccc(Cl)c(Cl)c3)=CC(c3ccc(Cl)cc3)N12` (stereo not given), the growth is 91.8%. For `CC1(CO)CCCC12OCCO2` (stereo not given) the value was 97.3%; for `COc1ccccc1S(=O)(=O)Nc1ccc2c(c1)CN(C)C(=O)N2`, 74.5%. Regarding `CCOc1ccc2c(c1)CC[C@@H]1[C@@H]2CC[C@]2(C)[C@@H](O)[C@@H](O)C[C@@H]12`, the growth was 95.7%.

On to `Cn1cnc([N+](=O)[O-])c1Sc1nnc(-c2ccccc2)c(-c2ccccc2)n1`, for which the growth was 93.6%. In the case of `Cc1ccc(/C=C2\CN(Cc3cn(CCNc4ccnc5cc(Cl)ccc45)nn3)C/C(=C\c3ccc(C)cc3)C2=O)cc1`, the growth is -10.9% (active). For `COc1ccc(Nc2nc(NCc3ccccc3)c3ccccc3n2)cc1` the value was 78.7%. The result for `COc1ccc(-c2cn[nH]c2-c2cc(OC)c(OC)c(OC)c2)cc1` reads 31.1%; that for `CCCCN(CCCC)c1ccc(C(=NC(C)CCCN(CC)CC)c2ccc(N(C)C)cc2)cc1` (stereo not given), -6.48% (active). For `CCNC(=S)NN` the value was 69.3%; for `N=C(N)c1ccc(-c2ccc(-c3ccccc3)s2)s1`, -23.7% (active). For `O=S(=O)(NCCO)c1ccc(OCCOc2ccc(S(=O)(=O)NCCO)cc2)cc1`, the growth was 99.2%.

With `COc1ccc(/C(=C/c2cc(OC)c(OC)cc2[N+](=O)[O-])C(=O)O)cc1`, the growth is 111%.

In the case of `CCCCOCCOCCOCc1cc2c(cc1Br)OCO2`, the growth was 95.5%.
